# PubChem BioAssay
# Calls of active or inactive are those of the source.
# Legend:
# Albumin (Bos taurus) = Albumin (Bos taurus) (UniProt P02769); test: bovine serum albumin binders on microarray, profiling panel, artefact control for SMM control protein annotation, biochemical, small-molecule microarray, Alexa647 label, 635/667 nm fluorescence (AID 1118); conditions: BSA-A647 binding, fluorescence 635 nm, higher = more signal;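 note: score merges 667 nm emission intensity and signal-to-noise per printed compound spot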
# [1] = small-molecule microarray binders of probe aXIP, primary screen, biochemical, NeuroSMM set, 635/667 nm fluorescence (AID 1119); conditions: higher = more signal, called active from +8 up or from −8 down;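 note: probe is the protein aXip251-270 applied at 1 µg/mL to compound-printed slides; binding of probe to printed compounds measured as 667 nm fluorescence plus signal to noise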
# [2] = small-molecule binders of probe aNOTCH3, primary screen, biochemical, small-molecule microarray, 635/667 nm fluorescence (AID 1120); conditions: higher = more signal;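 note: probe is a biotin-tagged antibody raised against NOTCH3 rather than NOTCH3 protein; score merges spot fluorescence near 667 nm with spot signal to noise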
# [3] = small-molecule binders of probe aNOTCH2, primary screen, biochemical, small-molecule microarray, 635/667 nm fluorescence (AID 1121); conditions: higher = more signal;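 note: score merges feature fluorescence read at 667 nm with its signal to noise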
# [4] = biological target: Carbonic anhydrase 2 (Homo sapiens) (UniProt P00918); test: CAII small-molecule binders, profiling panel, biochemical, small-molecule microarray, Alexa647-labelled CAII (AID 1122); conditions: CAII-A647 binding fluorescence, higher = more signal
# [5] = COS7 lysate on small-molecule microarray, probe aHis, 635 nm (AID 1123); conditions: COS7 cell lysate, fluorescence, higher = more signal;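 note: z-score combines 667nm fluorescence intensity with signal-to-noise per printed compound spot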
# [6] = compound binding in COS7 lysate, probe aLAP1, primary screen, cell lysate, small-molecule microarray (AID 1124); conditions: probe aLAP1, fluorescence, higher = more signal;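 note: lysate comes from COS7 cells expressing LAP1 and is applied at 0.3 µg/mL; score merges spot fluorescence near 667 nm with signal-to-noise over triplicate slides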
# Sam68 (KHDRBS1) = test: Sam68 small-molecule binders, primary screen, biochemical, small-molecule microarray, 635 nm fluorescence (AID 1125); conditions: small-molecule microarray binding, higher = more signal;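 note: score merges 667 nm channel intensity with signal to noise over triplicate slides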
# [7] = system: Chordin-like protein 2 (CHRDL2); test: CHRDL2 small-molecule binders, primary screen, biochemical, small-molecule microarray, 635 nm fluorescence (AID 1126); conditions: small-molecule microarray binding, fluorescence 635 nm; higher = more signal;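 note: printed compound slides probed with Chrdl2 protein at 4 µg/mL for 1 h at 4 C; score merges 667 nm emission intensity with signal to noise over three replicate slides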
# [8] = biological target: Concanavalin-A (Canavalia ensiformis) (UniProt P02866); test: ConA small-molecule binders, primary screen, artefact control for SMM control protein annotation, biochemical, small-molecule microarray, Alexa647 label, 635 nm (AID 1127); conditions: ConA-A647 binding fluorescence, higher = more signal;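 note: z combines 667 nm emission intensity with signal-to-noise across three replicate slides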
# [9] = anti-His antibody binders, primary screen, artefact control for SMM control protein annotation, biochemical, small-molecule microarray, 635 nm fluorescence (AID 1128); conditions: anti-His Alexa647 antibody binding, higher = more signal;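 note: score merges feature fluorescence with signal-to-noise for each printed compound spot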
# [10] = system: Human papillomavirus type 1a E7 protein (residues 1-88); test: HPV1a E7 small-molecule binders, primary screen, biochemical, small-molecule microarray, residues 1-88, 635 nm (AID 1129); conditions: small-molecule microarray binding, fluorescence 635 nm; higher = more signal
# [11] = biological target: Focal adhesion kinase 1 (Homo sapiens) (UniProt Q05397); test: small-molecule microarray binders of FAK, primary screen, biochemical, 635/667 nm fluorescence, BSA, DTT (AID 1130); conditions: PTK2 binding, 635 nm fluorescence, higher = more signal;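 note: composite of spot emission at 667 nm and signal to noise over triplicate slides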
# [12] = system: Fibrinogen (Alexa647-labelled); test: fibrinogen binders on compound microarrays, profiling panel, artefact control for SMM control-protein annotation, biochemical, small-molecule microarray, 635/667 nm fluorescence (AID 1131); conditions: fibrinogen-A647 binding fluorescence, higher = more signal;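 note: z-score merges 667 nm fluorescence with per-spot signal-to-noise over triplicate slides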
# [13] = biological target: Follistatin (Homo sapiens) (UniProt P19883); test: follistatin binders on small-molecule microarrays, primary screen, biochemical, small-molecule microarray, 635/667 nm fluorescence (AID 1132); conditions: FST binding, 635 nm fluorescence, higher = more signal
# [14] = biological target: Fibroblast growth factor 2 (Homo sapiens) (UniProt P09038); test: FGF2 binders on small-molecule microarrays, primary screen, biochemical, small-molecule microarray, 635/667 nm fluorescence (AID 1133); conditions: small-molecule microarray binding, FGF2, fluorescence 635/667; higher = more signal
# [15] = mitochondrial membrane potential change in A549 cells, profiling panel, cell-based, JC-1 fluorescence, basal, 24 h, 100 nL (AID 1138); conditions: higher = more signal;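 note: A549 lung adenocarcinoma cells under basal conditions with no added stimulus; test concentration not given here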
# Lefty1 = Lefty1 binders on small-molecule microarrays, primary screen, biochemical, small-molecule microarray, 635/667 nm fluorescence (AID 1139); conditions: small-molecule microarray binding, fluorescence 635/667; higher = more signal
# [16] = system: wheat germ agglutinin (Triticum aestivum), Alexa647-labelled; test: wheat germ agglutinin binders on compound microarrays, profiling panel, artefact control for SMM control-protein annotation, biochemical, small-molecule microarray, 635/667 nm fluorescence (AID 1140); conditions: WGA-A647 binding, 635 nm fluorescence, higher = more signal;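 note: score merges 667 nm feature emission with signal to noise over triplicate slides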
# [17] = biological target: Luciferin 4-monooxygenase (Photinus pyralis) (UniProt P08659); test: firefly luciferase enzyme inhibitors, primary screen, biochemical, luminescence, purified enzyme, 2006 set (AID 1141); conditions: SteadyGlo luminescence, 30 min, higher = more signal, called active from +8 up or from −8 down;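 note: cell-free assay with purified firefly luciferase at 100 ng per well in PBS; test concentration not given here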
# Sequence of Luciferin 4-monooxygenase (Photinus pyralis) (P08659 whole entry, looked up): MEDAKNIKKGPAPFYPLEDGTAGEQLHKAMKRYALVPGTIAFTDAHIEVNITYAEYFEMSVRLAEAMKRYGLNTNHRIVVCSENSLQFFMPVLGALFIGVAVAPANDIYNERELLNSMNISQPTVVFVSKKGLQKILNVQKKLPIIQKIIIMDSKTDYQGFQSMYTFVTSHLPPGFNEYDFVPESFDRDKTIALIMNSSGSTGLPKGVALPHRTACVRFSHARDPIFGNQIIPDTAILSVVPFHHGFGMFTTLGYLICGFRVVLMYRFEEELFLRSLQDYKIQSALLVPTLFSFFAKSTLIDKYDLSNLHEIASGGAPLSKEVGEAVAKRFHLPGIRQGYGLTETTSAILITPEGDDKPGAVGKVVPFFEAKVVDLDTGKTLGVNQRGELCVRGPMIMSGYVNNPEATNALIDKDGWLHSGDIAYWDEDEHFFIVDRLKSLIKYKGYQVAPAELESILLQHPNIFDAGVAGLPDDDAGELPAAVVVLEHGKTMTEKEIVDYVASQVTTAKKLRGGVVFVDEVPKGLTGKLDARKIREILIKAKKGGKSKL
# Sequence of Follistatin (Homo sapiens) (P19883 whole entry, looked up): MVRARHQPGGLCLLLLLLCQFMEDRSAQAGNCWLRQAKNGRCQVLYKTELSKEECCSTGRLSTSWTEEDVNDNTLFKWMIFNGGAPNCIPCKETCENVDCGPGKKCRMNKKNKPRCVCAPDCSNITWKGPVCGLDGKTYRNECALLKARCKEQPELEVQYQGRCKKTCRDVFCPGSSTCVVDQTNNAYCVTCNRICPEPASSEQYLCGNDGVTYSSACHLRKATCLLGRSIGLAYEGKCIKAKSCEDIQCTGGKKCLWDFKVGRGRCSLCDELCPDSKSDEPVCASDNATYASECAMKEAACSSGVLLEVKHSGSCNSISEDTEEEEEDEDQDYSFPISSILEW
# Sequence of Albumin (Bos taurus) (P02769 whole entry, looked up): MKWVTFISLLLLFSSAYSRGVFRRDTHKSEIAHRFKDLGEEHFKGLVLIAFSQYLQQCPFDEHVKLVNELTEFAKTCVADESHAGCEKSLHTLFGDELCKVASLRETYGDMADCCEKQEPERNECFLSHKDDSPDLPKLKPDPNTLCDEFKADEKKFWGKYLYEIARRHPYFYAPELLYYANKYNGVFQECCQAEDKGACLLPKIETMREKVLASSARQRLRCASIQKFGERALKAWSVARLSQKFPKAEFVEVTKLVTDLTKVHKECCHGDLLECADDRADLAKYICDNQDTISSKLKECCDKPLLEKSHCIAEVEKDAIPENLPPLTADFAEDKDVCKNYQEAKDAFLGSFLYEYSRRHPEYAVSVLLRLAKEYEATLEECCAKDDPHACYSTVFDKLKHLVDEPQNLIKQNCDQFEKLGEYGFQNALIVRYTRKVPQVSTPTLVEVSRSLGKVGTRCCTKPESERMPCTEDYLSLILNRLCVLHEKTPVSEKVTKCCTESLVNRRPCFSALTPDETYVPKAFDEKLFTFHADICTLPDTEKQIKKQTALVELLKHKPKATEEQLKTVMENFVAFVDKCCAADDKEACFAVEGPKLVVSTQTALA
# Sequence of Focal adhesion kinase 1 (Homo sapiens) (Q05397 whole entry, looked up): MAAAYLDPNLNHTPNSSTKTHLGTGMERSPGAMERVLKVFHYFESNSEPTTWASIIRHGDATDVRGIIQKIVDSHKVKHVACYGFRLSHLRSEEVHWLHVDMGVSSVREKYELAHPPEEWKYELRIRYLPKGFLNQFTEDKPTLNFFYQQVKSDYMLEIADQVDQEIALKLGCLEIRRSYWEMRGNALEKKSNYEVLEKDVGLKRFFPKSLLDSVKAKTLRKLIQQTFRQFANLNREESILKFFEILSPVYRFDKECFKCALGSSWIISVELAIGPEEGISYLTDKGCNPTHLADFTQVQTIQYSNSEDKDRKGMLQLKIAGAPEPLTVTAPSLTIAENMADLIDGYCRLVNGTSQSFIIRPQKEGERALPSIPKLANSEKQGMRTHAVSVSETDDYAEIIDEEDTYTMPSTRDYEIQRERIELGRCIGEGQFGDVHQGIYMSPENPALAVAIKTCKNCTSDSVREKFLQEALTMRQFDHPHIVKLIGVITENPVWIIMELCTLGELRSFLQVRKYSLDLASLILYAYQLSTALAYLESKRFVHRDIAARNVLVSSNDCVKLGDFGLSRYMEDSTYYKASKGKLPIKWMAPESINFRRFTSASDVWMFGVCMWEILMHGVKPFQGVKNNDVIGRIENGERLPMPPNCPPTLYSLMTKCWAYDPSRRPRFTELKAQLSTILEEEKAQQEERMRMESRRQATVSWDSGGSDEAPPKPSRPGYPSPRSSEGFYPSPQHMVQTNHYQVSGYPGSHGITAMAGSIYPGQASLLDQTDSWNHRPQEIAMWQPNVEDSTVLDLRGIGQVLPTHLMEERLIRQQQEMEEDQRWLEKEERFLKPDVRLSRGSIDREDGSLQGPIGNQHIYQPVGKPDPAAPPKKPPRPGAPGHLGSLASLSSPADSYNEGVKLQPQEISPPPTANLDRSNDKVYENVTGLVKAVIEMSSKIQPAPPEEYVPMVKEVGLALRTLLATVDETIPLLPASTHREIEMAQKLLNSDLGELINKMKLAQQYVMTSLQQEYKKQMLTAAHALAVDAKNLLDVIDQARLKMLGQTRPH
# Sequence of Concanavalin-A (Canavalia ensiformis) (P02866 whole entry, looked up): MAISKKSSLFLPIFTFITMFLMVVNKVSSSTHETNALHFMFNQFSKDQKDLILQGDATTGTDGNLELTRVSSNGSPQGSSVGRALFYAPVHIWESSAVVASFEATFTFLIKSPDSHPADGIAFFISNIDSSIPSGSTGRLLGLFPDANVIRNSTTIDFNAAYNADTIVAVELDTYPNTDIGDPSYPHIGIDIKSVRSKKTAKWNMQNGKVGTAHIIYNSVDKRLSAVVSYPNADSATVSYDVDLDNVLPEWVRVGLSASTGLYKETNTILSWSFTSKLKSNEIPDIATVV
# Sequence of Fibroblast growth factor 2 (Homo sapiens) (P09038 whole entry, looked up): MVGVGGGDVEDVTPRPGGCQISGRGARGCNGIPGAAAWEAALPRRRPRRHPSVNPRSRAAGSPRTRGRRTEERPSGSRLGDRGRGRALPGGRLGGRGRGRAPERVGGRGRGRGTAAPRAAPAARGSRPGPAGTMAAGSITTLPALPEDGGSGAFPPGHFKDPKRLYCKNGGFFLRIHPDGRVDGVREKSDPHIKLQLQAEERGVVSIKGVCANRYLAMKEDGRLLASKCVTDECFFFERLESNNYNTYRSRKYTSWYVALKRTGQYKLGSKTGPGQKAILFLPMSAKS
SMILES,composite z-score (Albumin (Bos taurus)),composite Z-score [1],composite z-score [2],composite z-score [3],composite z-score [4],composite z-score [5],composite z-score [6],composite z-score (Sam68 (KHDRBS1)),composite z-score [7],composite z-score [8],composite z-score [9],composite z-score [10],composite z-score [11],composite z-score [12],composite z-score [13],composite z-score [14],z-score [15],composite z-score (Lefty1),composite z-score [16],z-score [17]
CCOC(=O)C[C@H]1[C@H](OC(=O)c2ccc(C(=O)c3ccccc3)cc2)[C@@H](NC(=O)Cc2ccc(OC)cc2)c2cc(OCCCO)ccc2N1C(=O)Cc1ccc(OC)cc1,0.602,-0.333 (inactive),0.0397,-0.0505,0.0899,0.954,0.397,1.05,-0.49,1.01,0.0446,1.07,0.551,0.729,0.295,-0.078,2.88,0.607,0.855,-0.927 (inactive)
CO[C@H]1O[C@H](CO)[C@@H](OC(=O)Nc2ccccc2)[C@H](OC(=O)Nc2ccc3c(c2)OCO3)[C@H]1OC(=O)Nc1ccc2c(c1)OCO2,0.06,0.219 (inactive),0.224,-0.0289,0.599,2.14,0.294,1.29,-0.494,1.18,1.75,1.19,2.04,0.172,0.612,-0.0687,0.316,0.345,0.571,-1.63 (inactive)
COc1ccc([Si](C)(C)[C@H]2[C@H](CC(=O)N3Cc4ccccc4C[C@H]3CO)O[C@@]3(C(=O)N(Cc4cccc(N5C(=O)COc6ccccc65)c4)c4ccccc43)[C@@H]2C)cc1,-0.534,0.373 (inactive),0.0297,-0.102,0.635,1.97,-0.245,1.02,1.38,1.16,1.57,0.671,0.81,0.585,1.17,1.6,0.388,1.44,0.862,-0.961 (inactive)
CO[C@H]1O[C@H](CO)[C@@H](OC(=O)CCc2ccccc2)[C@@H]2OC(=O)[C@H](Cc3ccccc3)C/C=C/C[C@@H](Cc3ccccc3)C(=O)O[C@@H]12,-0.707,0.508 (inactive),-0.19,-0.0928,0.746,0.75,-0.662,0.506,-0.845,-1.04,-0.13,-0.109,0.186,-0.565,-0.618,-0.38,1.01,-0.71,-1.32,-1.21 (inactive)
O=C1c2ccccc2C(=O)c2cc([C@H]3Oc4ccccc4S(=O)(=O)N4CCC[C@@H]34)ccc21,-0.791,-0.228 (inactive),-0.227,-0.0933,-0.157,-0.319,-0.235,-1.02,-0.504,-2.59,-1.02,-0.551,-0.953,-0.91,-1.07,-0.533,1.18,-0.534,-1.26,-1.04 (inactive)
